Among the data in the supplement of paper PMC4100887 are relative cell viability values, retold here.

± gives the standard deviation of the averaged measurements.

This assay deals with IMR-90. Put plainly: relative cell viability (ATPlite) vs untreated control (fraction); higher = less toxic. Conditions: 1 µM; 72 h. A general note: In ATP-based viability assays light output follows the ATP content of the culture.
`CC(=O)O/N=C1/C(c2c(O)[nH]c3cc(Br)ccc23)=Nc2ccccc21` [GSK-3 Inhibitor X] returned a relative cell viability of 0.903 ± 0.052. The result for `Nc1ncnc2c1c(I)cn2[C@@H]1O[C@H](CO)[C@@H](O)[C@H]1O` [5-Iodotubercidin] reads 0.745 ± 0.14; that for `COc1ccc(CNc2nc(N(CCO)CCO)nc3c2ncn3C(C)C)cc1` [Cdk2 Inhibitor III], 0.927 ± 0.086; that for `c1ccc(-c2n[nH]c3c2oc2ccccc23)cc1`, 0.943 ± 0.083. `CCCCCCOC(=O)[C@]1(O)C[C@@H]2O[C@@]1(C)n1c3ccccc3c3c4c(c5c6ccccc6n2c5c31)C(=O)NC4` displayed a relative cell viability of 1.05 ± 0.14.

Compound `CCC(CO)Nc1nc(NCc2ccccc2)c2ncn(C(C)C)c2n1` [Roscovitine, (S)-Isomer] yielded a relative cell viability of 1.04 ± 0.054.

As for `CCN(CC)C(=O)c1ccc(Nc2nc(OCC3CCCCC3)c3[nH]cnc3n2)cc1` [Cdk2 Inhibitor IV, NU6140], the relative cell viability stood at 1.03 ± 0.076. The result for `Nc1[nH]nc2nnc(-c3c(-c4ccccc4)nn4ccccc34)cc12` reads 1.03 ± 0.046; that for `CC(C)(C)c1nc2c3cc[nH]c(=O)c3c3cc(F)ccc3c2[nH]1` [JAK Inhibitor I], 1.01 ± 0.045.

Compound `O=C(Nc1ccc(-c2cn[nH]c2)cc1)C1COc2ccccc2O1` (centres undefined) [Rho Kinase Inhibitor V] had a relative cell viability of 1.09 ± 0.066. The result for `COc1ccc(Cl)cc1NC(=O)Nc1cc(C)nc2ccccc12` [IGF-1R Inhibitor II] reads 1.04 ± 0.08; that for `CC(C)n1cnc2c(NCc3ccccc3O)nc(NCCCO)nc21` [Cdk Inhibitor, p35], 1.04 ± 0.054. Compound `CNc1cc2c(Nc3cccc(Br)c3)ncnc2cn1` had a relative cell viability of 1.04 ± 0.053. For `NS(=O)(=O)c1ccc(N=Nc2c(O)[nH]c3ccc(Br)cc23)cc1` [Cdk2 Inhibitor II], the relative cell viability stood at 1.22 ± 0.2.
